Screening data as filed in PubChem BioAssay.
In the library only some 3.2% were active in any assay of this set; here they are far more common.
Tb PYK inh: blocks Trypanosoma brucei pyruvate kinase | TbPYK enzyme, Kinase-Glo Plus ATP luminescence, 45 min | Potency, µM (highest dose often 76.8 µM), without a hit: at the highest dose activity, negative = inhibition, actives largely listed as inhibitors | AID 624173 | 0.12% of 410,000 active | Q57TT1; further: nearly all actives have a fitted effect of over 50% in size
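Readout: single end-point luminescence (Kinase-Glo Plus, 10 min). Reaction conditions were TbPYK/substrate plus 130 uM ADP, 45 min at RT, pH 7.2 TEA buffer. No-enzyme wells served as controls, and data were normalized before concentration-response fitting.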
AMA1 RON2 block: disrupts binding of P. falciparum AMA1 to RON2; AlphaScreen AMA1-biotinylated RON2 peptide binding; Potency, µM (doses to about 58.2 µM), for inactives: top-dose activity change, negative = inhibition, usual class: inhibitors; 0.2% of 360,000 active;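 further: 0% = vehicle wells and -100% = peptide control; nearly all actives have a fitted effect of over 45% in size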
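AMA1 (3D7) with his tag at 25 nM final met compounds first, then biotinylated RON2 peptide at 25 nM; detection used donor plus acceptor beads, 10 µg/mL apiece, read by AlphaScreen after 30 min at room temperature.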
LmPK inhibitor: blocks Leishmania mexicana pyruvate kinase activity; Q27686; purified LmPK, Kinase-Glo ATP luminescence, 1 h; 0.37% of 290,000 active; Potency, µM (doses to about 57.5 µM), for the others: top-dose activity change, negative = inhibition, most hits filed as inhibitors
Target sequence (Q27686 whole entry, looked up): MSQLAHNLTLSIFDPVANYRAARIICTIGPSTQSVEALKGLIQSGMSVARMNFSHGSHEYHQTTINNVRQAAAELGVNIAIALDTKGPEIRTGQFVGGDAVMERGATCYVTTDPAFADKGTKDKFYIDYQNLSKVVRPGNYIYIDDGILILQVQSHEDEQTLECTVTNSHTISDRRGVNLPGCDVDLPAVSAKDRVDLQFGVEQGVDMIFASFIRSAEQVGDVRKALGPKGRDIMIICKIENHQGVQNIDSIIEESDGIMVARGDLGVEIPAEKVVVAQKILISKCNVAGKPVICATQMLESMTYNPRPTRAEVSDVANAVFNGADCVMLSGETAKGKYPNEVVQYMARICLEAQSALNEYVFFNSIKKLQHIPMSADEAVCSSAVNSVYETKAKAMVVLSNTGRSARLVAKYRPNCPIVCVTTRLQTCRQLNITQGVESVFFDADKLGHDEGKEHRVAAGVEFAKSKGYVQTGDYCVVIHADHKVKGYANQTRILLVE
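ATP generated from ADP (0.1 mM) and PEP (0.5 mM) by 0.1 nM LmPK over 1 h at room temperature (pH 7.2 imidazole buffer) was detected by coupled luciferase luminescence. Values were normalized to uninhibited and no-enzyme wells.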
RE007 growth inh: less growth of the S. pombe RE007 Vpr strain; Potency, µM (highest dose often 92.2 µM), for the others: at the top dose activity change, negative = less growth, actives largely listed as inhibitors; 0.21% of 360,000 active; S. pombe RE007 Vpr strain, BacTiter-Glo ATP luminescence, 24 h; AID 651644; active means well fitted falling curve with a large enough effect; inconclusive means small, poorly fitted or top-dose-only effect; inactive means no such curve, though single readings can be large or run the other way; further: nearly all actives have a fitted effect of over 50% in size
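Fission yeast RE007 carrying one integrated HIV-1 vpr copy, seeded at OD 0.01 in PMG+AL medium with 23 nL pinned compound. Grown 24 h at 30 degrees; viability read by BacTiter-Glo luminescence after 5 min.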
Sm TGR inh: S. mansoni TGR enzyme inhibition; purified TGR, DTNB reduction, TNB absorbance 405 nm; AID 485364; Q962Y6; 3% of 360,000 active; Potency, µM (series often up to 114 µM), for the others: at the highest dose activity change, negative = inhibition, usual class: inhibitors; further: nearly all actives have a fitted effect of over 60% in size
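TGR 20 nM + NADPH 100 uM (dispensed conc.), cpd preinc 15 min RT; start with NADPH (500 uM addition) then DTNB (15 mM addition). Kinetic TNB absorbance, 405 nm filter. Four-parameter Hill fit across titration.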
* marks the source's active call; other numbers are inactive results; ? = inconclusive; nt = no result given; ! = a repeat was not active; [ ] = remark or other dose. Unless noted, the call rests on the fitted dose curve; in most records, active means well fitted curve in the direction sought with a large enough effect; inconclusive means small, poorly fitted or top-dose-only effect, or another doubt; inactive means no such curve, though single readings can be large; an effect the other way counts as inactive or inconclusive. Unless noted, on the % scale 0 is the no-effect control and ±100 the full control effect; potency means the concentration at half of the fitted maximal effect.

SMILES | Tb PYK inh | AMA1 RON2 block | LmPK inhibitor | RE007 growth inh | Sm TGR inh
CC(C)NC(=O)CSc1nc2ccccc2c(=O)n1Cc1ccc(C(=O)NC(C)C)cc1 | 0.1% | nt | nt | nt | 10.8%
O=C(CSc1nc(-c2ccncc2)nn1CC(=O)N1CCCCC1)NC1CCCC1 | 3.9% | 3.77µM* | 4.0% | -2.0% | 39.8µM*
Cc1cc(C)cc(OCC(=O)NCC(c2ccc(Cl)cc2)N2CCCCC2)c1 (centres undefined) | 0.7% | nt | nt | nt | 8.9%
CC(=O)c1ccc(N2CCN(C(=O)NCc3noc4ccc(C)cc34)CC2)cc1 | 0.1% | nt | nt | nt | 2.1%
CCc1ccccc1S(=O)(=O)Cc1ccc(C(=O)NCC2CCCO2)o1 (centres undefined) | -15.5% | 5.0% | 6.0% | 33.6% | 39.8µM*
COc1ccc(C[C@@H]2CN3C(=NC[C@@H]3C)N2CCNC(=O)c2ccc(C)c(Br)c2)cc1 | -2.4% | 0.3% | 3.3% | -2.8% | -15.4%
CCOc1ccccc1CNc1ccc(O)cc1 | 5.3% | 29.3% | -3.0% | -11.4% | nt
COc1ccc(C(=O)O/N=C(\N)c2ccccn2)cc1 | 10µM* | 18.5% | 12.6µM* | ? | 3.4%
CC(=O)c1ccc(-c2ccc(C(=O)NCC3CCCO3)o2)cc1 (centres undefined) | -4.2% | -8.9% | nt | 0.5% | 35.5µM*
O=C(CC1C(=O)NCCN1Cc1ccccc1C(F)(F)F)NC1CCCCC1 (centres undefined) | 0.6% | 22.8% | 4.1% | 2.4% | 39.8µM*
Cc1ccc(C)c(NC(=O)Cn2c(=O)n(CCC(C)C)c(=O)c3cccnc32)c1 | 4.7% | nt | nt | nt | -2.2%
Cc1ccc2c(=O)cc(C(=O)Nc3c(C)n(C)n(-c4ccccc4)c3=O)oc2c1 | -6.0% | nt | nt | nt | -10.3%
Cc1cccc(N2CCN(C(=O)Cn3c(C)c4cnn(-c5ccccc5)c(=O)c4c3C)CC2)c1C | -2.3% | nt | nt | nt | 5.6%
CCN(CC)S(=O)(=O)c1cccc(NC(=O)COC(=O)/C=C/c2ccco2)c1 | -4.8% | -12.0% | 3.6% | -9.9% | 22.4µM*
CCCCn1c(-c2cc(Cl)ccc2OC)n[nH]c1=S | ? | 17.5% | 12.6µM* | 4.6% | -26.5%
O=C(C1=C[C@@H](c2ccc(Br)cc2)C[C@@H](OCc2ccc(CO)cc2)O1)N1CCN(Cc2ccccc2)CC1 | -1.4% | -17.1% | 7.2% | -5.4% | 25.1µM*
N/C(=N\OC(=O)c1ccccc1Cl)c1ccccn1 | ? | 29.7% | 7.08µM* | ? | 1.5%
COc1ccc(NCc2cc3ccc(OC)cc3n(CC(=O)Nc3cccc(OC)c3)c2=O)cc1 | 2.5% | nt | nt | nt | -13.3%
COc1cc(C2CC(c3cccs3)=NN2C(=O)CCl)ccc1OC(F)F (centres undefined) | -5.7% | 4.1% | -2.5% | 17.3% | 7.94µM*
COc1ccc2c(c1)NC(c1ccc(N(C)C)cc1)c1cccn1-2 (centres undefined) | -6.9% | 40.6% | 2.0% | -15.1% | 50.1µM*
O=S(=O)(NCc1cc(-c2ccccc2Cl)no1)c1ccc(Cl)cc1 | ? | -1.6% | 2.0% | 31.6µM* | 15.4%
O=C(CN1CCN(S(=O)(=O)c2ccc(Br)cc2)CC1)c1ccc(O)c(O)c1 | ? | 12.1% | 0.6% | 5.6% | 14.1µM*
COc1ccc(CCC(=O)NCc2ccc3c(c2)CCN3C(=O)c2cccc(C)c2)cc1 | -3.0% | nt | nt | nt | 0.9%
COc1cccc(NC(=O)Cn2c(=O)n(Cc3ccc4c(c3)OCO4)c(=O)c3oc4ccccc4c32)c1 | 3.5% | nt | nt | nt | 2.8%
O=C(C1=C[C@@H](c2ccc(C(F)(F)F)cc2)C[C@@H](OCCCCO)O1)N1CCN(Cc2ccccc2)CC1 | -12.8% | -4.2% | 8.2% | -4.2% | ?
SMILES | Tb PYK inh | AMA1 RON2 block | LmPK inhibitor | RE007 growth inh | Sm TGR inh
CCCCc1nc2c(c3c1C[C@H](C)OC3)CN(C(=O)Nc1ccc(OC)cc1)CC2 | nt | nt | -8.7%[11.5 µM] | nt | nt
O=S(=O)(c1ccccc1)c1nc(-c2ccc(F)cc2)oc1NCC1CCCO1 (centres undefined) | 1.6% | -1.7%[11.6 µM] | nt | 14.5% | 44.7µM*
COc1ccc(C(=O)NNC(=O)c2ccccn2)cc1 | ? | 26.9% | 1.26µM* | 10µM* | 1.4%
Cn1nnnc1SCC1=C(C(=O)O)N2C(=O)C(NC(=O)C3CC3c3ccccc3)C2SC1 (centres undefined) | -6.4% | 9.2% | -0.3% | 0.3% | 2.51µM*
CCC1Oc2ccc(C)cc2N(CC(=O)NCCc2ccccc2)C1=O (centres undefined) | 1.9% | nt | nt | nt | 5.2%
Cc1c2cnn(CC(=O)N3CCCCC3)c(=O)c2c(C)n1Cc1ccc(Cl)cc1 | -6.1% | nt | nt | nt | -9.7%
CCOC(=O)c1c(-c2ccccc2)oc2ccc(N(C(C)=O)S(=O)(=O)c3ccc(CC)cc3)cc12 | 2.0% | nt | nt | nt | 9.4%
COc1ccc2[nH]c(=O)c(CNc3ccccc3C)cc2c1 | -15.6% | -9.9% | 2.8% | -5.2% | ?
O=C(NCC(c1ccc2c(c1)OCO2)N1CCOCC1)c1cccc(Cl)c1 (centres undefined) | 2.1% | nt | nt | nt | -14.5%
COc1ccccc1/C=c1\sc2nc(-c3ccco3)nn2c1=O | 4.7% | ? | 3.5% | -8.5% | 11.2µM*
COc1ccc(C2C(C#N)=C(C)NC3=C2C(=O)c2ccccc23)cc1 (centres undefined) | 0.2% | 1.2% | 4.9% | -4.7% | -21.1%
COc1ccc(-n2c(N)c(C(=O)NCc3ccco3)c3nc4ccccc4nc32)c(OC)c1 | -10.0% | 45.3% | 5.0% | -6.5% | 25.1µM*
CCC(=O)N1CCc2cc(CNC(=O)c3ccccc3C)ccc21 | 1.9% | nt | nt | nt | 2.4%
Cc1coc(=N)n1CC(=O)c1ccc(Cl)cc1 | 6.3% | -0.3% | 0.8% | -5.7% | 39.8µM*
Cc1ccc(S(=O)(=O)/N=C2/C=C(C3C(=O)CC(C)(C)CC3=O)C(=O)c3ccccc32)cc1 | ? | -13.9% | -14.7% | ? | 14.1µM*
CCOC(=O)CCC(=O)NCc1ccc2[nH]c(C)cc2c1 | 4.3% | 1.2% | 1.9% | 3.1% | 50.1µM*
Cn1c(O)c(/C=C2\C=c3ccccc3=NC2=O)c(=O)n(C)c1=O | ? | -3.2% | 7.6% | 2.5% | 35.5µM*
O=C(O)CCc1ccc(-c2cccs2)n1CC1CCCO1 (centres undefined) | 0.0% | -9.1% | 4.6% | -12.4% | 8.91µM*
Oc1ccc(NCc2ccccc2OCc2ccccc2F)cc1 | ? | ? | 1.0% | -27.3% | 20µM*
CN(C)S(=O)(=O)c1cccc(NC(=O)COC(=O)/C=C/c2ccco2)c1 | -23.0% | -6.8% | 2.9% | 20.6% | ?
CCOc1cc(/C=C(\C#N)C(=O)Nc2ccccn2)ccc1O | -6.1% | -1.9% | 1.9% | -7.3% | 17.8µM*
N#CC1=C(N2CCOCC2)/C(=C\c2ccccc2)CC1 | 4.7% | 28.1% | 0.2% | 6.7% | -26.9%
CCNC(=S)N1CCC(C(=O)c2ccc(Cl)cc2)CC1 | -12.2% | 4.1% | -7.4% | 3.6% | -5.9%
CCOc1ccc(NC(=O)c2cnn(-c3ccc(C)c(C)c3)c2C2CCN(C(=O)OC(C)(C)C)CC2)cc1 | -0.9% | nt | nt | nt | 2.2%
